Assay results taken from PubChem BioAssay.

These compounds were tested against Torsin-1A-interacting protein 1 (Homo sapiens) (UniProt Q5JTV8) (assay: compound microarray binding of lysate hLAP1 – cell lysate, small-molecule microarray, COS7 lysate, 635/667 nm fluorescence, primary screen (AID 1116)). Conditions: 635 nm fluorescence, higher = more signal.
Chain of Torsin-1A-interacting protein 1 (Homo sapiens) (Q5JTV8 whole entry, looked up): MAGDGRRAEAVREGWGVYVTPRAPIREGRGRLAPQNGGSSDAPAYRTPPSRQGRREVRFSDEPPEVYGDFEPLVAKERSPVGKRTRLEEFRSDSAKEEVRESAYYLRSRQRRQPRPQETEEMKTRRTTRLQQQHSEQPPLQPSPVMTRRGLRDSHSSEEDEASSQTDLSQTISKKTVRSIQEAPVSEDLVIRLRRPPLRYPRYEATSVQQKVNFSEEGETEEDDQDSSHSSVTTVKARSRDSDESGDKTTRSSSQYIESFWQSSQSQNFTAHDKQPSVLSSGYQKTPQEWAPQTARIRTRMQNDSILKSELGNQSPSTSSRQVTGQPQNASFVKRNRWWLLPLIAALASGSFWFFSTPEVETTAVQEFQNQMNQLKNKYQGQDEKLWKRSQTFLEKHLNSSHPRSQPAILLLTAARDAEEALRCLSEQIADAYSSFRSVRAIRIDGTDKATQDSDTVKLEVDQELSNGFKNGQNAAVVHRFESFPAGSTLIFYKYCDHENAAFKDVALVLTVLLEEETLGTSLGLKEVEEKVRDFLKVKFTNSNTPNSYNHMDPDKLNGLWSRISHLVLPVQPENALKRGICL

Row | Compound | composite z-score
1 | COc1cc2c(cc1O)C=[N+](Cc1cccc(OC(F)(F)F)c1)CC2 | 0.15
2 | CCOC(=O)C=Cc1cc([N+](=O)[O-])ccc1O | 0.106
3 | N#Cc1ccc(NN2C(C(O)c3c(F)cccc3Cl)C=CC3C(=O)N(c4ccccc4)C(=O)C32)cc1 (stereo unspecified) | 2.65
4 | O=C1O[C@H](c2ccccc2)[C@H](c2ccccc2)N2[C@H]1[C@@H](C(=O)NC[C@H](O)c1ccccc1)[C@]1(C(=O)Nc3ccccc31)[C@H]2c1ccc(OCCO)cc1 | 1.5
5 | O=C1c2ccccc2[C@](Cc2ccccc2I)(C(=O)NC2CC2)[C@H](c2ccc(CO)cc2)N1C1CCCCC1 | 0.547
6 | CC(C)C[C@@H]1NC(=O)[C@@H]2C[C@H](C(=O)NCCCCCN)[C@H](c3cccc(OCCO)c3)N2C1=O | 1.36
7 | CCCCCN1CC=CC23O[C@@H]4/C=C\CCCOC(=O)C4[C@H]2C(=O)N(C(CO)C(C)C)[C@@H]3C1=O (stereo partly specified) | 0.174
8 | O=C(NCc1ccc(F)cc1)[C@H]1C[C@H]2C(=O)N[C@@H](Cc3ccccc3)C(=O)N2[C@H]1c1ccc(O)cc1 | 0.33
9 | COCC(=C=CC[C@@H](O)c1ccccc1OCCO)C[C@@H](O)c1cc(Cl)cc(Cl)c1O | 0.704
10 | COCCOC(=O)N1C(=O)[C@@]2(c3cc(C#CC4=CCCCC4)ccc31)[C@H](C(N)=O)[C@H]1C(=O)O[C@H](c3ccccc3)[C@H](c3ccccc3)N1[C@@H]2c1ccc(OCCO)cc1 | 0.855
11 | O=C1OCCC/C=C\[C@H]2OC34C=CCN(Cn5nnc6ccccc65)C(=O)[C@H]3N(CCO)C(=O)[C@@H]4C12 (stereo partly specified) | -0.482
12 | C=CCOC(=O)[C@H]1[C@@H]2C(=O)O[C@@H](c3ccccc3)[C@@H](c3ccccc3)N2[C@@H](c2ccc(OCCOC(=O)[C@@H]3C[C@@H]4C(=O)N5CCC[C@H]5C(=O)N4[C@@H]3c3cccc(OCCO)c3)cc2)[C@]12C(=O)Nc1ccccc12 | 0.834
13 | CCCCCCC#C[Si](O[C@H](c1ccccc1)c1cn([C@H](CO)Cc2ccccc2)nn1)(C(C)C)C(C)C | 0.8
14 | COc1ccc([Si](C)(C)[C@H]2[C@H](CC(=O)N3CCC[C@H]3CO)O[C@@]3(C(=O)N(Cc4cccc(N5C(=O)c6cccc7cccc5c67)c4)c4ccccc43)[C@@H]2C)cc1 | 0.582
15 | CC(C)C[C@@H]1NC(=O)[C@H]2C[C@@H](C(=O)NCCCCCCN(C)C)[C@@H](c3ccc(O)cc3)N2C1=O | 1.03
16 | CN1C(=O)C2C=CC(C(O)C3CC=CCC3)N(NC(=O)OC(C)(C)C)C2C1=O (stereo unspecified) | 1.84
17 | O=C1OCCC/C=C\[C@H]2OC34C=CCN(CCN5CCOCC5)C(=O)[C@H]3N(CCCO)C(=O)[C@@H]4C12 (stereo partly specified) | 1.05
18 | Cc1ccc(S[C@]2(C(=O)NCC(F)(F)F)CC(=O)N(C(C)C)[C@@H]2c2ccc(CO)cc2I)cc1 | -0.261

Row | Compound | composite z-score
19 | CCCCCN1CC=CC23O[C@@H]4/C=C\CCCOC(=O)C4[C@H]2C(=O)N(CCCO)[C@@H]3C1=O (stereo partly specified) | 2.88
20 | CN(C)C(=O)[C@]1(Cc2ccccc2N=[N+]=[N-])N=C(c2ccc(OCCCO)cc2)O[C@@H]1c1ccccc1 | 0.897
21 | COCCOC(=O)N1C(=O)[C@@]2(c3cc(C#CC4=CCCCC4)ccc31)[C@H](C(=O)Nc1nc3ccccc3s1)[C@H]1C(=O)O[C@H](c3ccccc3)[C@H](c3ccccc3)N1[C@@H]2c1ccccc1OCCO | 0.512
22 | CN1C(=O)C2C=CC(C(O)c3cccs3)N(Nc3ccccc3)C2C1=O (stereo unspecified) | 0.558
23 | CCc1oc(CC[C@@H](CO)NC(=O)NCCn2cc(C3(O)CCCCC3)nn2)c(C(=O)OC)c1C(=O)OC | 0.946
24 | C=C[C@H](COC(C)=O)N(C(=O)OC(C)(C)C)S(=O)(=O)c1ccc(Br)cc1 | 0.395
25 | C[N+](C)(C)CCCCNC(=O)[C@H]1C[C@H]2C(=O)N[C@@H](Cc3ccccc3)C(=O)N2[C@H]1c1ccc(O)cc1 | 0.427
26 | CCOC(=O)[C@H]1C/C=C/C[C@H](C(=O)OCC)C(=O)O[C@H]2[C@@H](OC)O[C@H](CO)[C@@H](OC(=O)Nc3cccc(F)c3)[C@@H]2OC1=O | 0.556
27 | NCCCCCNC(=O)[C@@H]1C[C@@H]2C(=O)N[C@@H](Cc3ccccc3)C(=O)N2[C@@H]1c1cccc(OCCO)c1 | 0.362
28 | C=CCOC(=O)[C@H]1[C@@H]2C(=O)O[C@@H](c3ccccc3)[C@@H](c3ccccc3)N2[C@@H](c2ccc(OCCOC(=O)[C@@H]3C[C@@H]4C(=O)N[C@@H](CCCCN(C)C)C(=O)N4[C@@H]3c3ccc(O)cc3)cc2)[C@]12C(=O)Nc1ccc(I)cc12 | 1.36
29 | CC(C)C[C@H]1NC(=O)[C@@]23C(=O)N[C@@H](Cc4ccccc4)C2[C@H](C)[C@@]2(C)O[C@H]2C3/C=C/C/C=C\CNC(=O)[C@H](Cc2ccccc2)NC1=O (stereo partly specified) | -0.225
30 | CCOC(=O)[C@H]1CC=C2CC1C(=O)N1CCC[C@@H]1[C@@H]2O[Si](C)(C)C(C)(C)C (stereo partly specified) | -0.523
31 | COc1ccc([Si](C)(C)[C@H]2[C@H](CC(=O)N3Cc4ccccc4C[C@H]3CO)O[C@@]3(C(=O)N(Cc4ccc(N5CCC5=O)cc4)c4ccccc43)[C@@H]2C)cc1 | 1.45
32 | O=C1C2C=CC(C(O)C(c3ccccc3)c3ccccc3)N(n3cnnc3)C2C(=O)N1Cc1ccccc1 (stereo unspecified) | 1.57
33 | O=C(O)[C@@]1(CCS(=O)(=O)c2ccccc2)COC(c2ccc(OCCCO)cc2)=N1 | 2.98
34 | C[C@]1(C(=O)NC2CC2)c2ccccc2C(=O)N(Cc2cc(C(F)(F)F)cc(C(F)(F)F)c2)[C@H]1c1ccc(CO)cc1 | 0.207
35 | CCCC[C@@H]1C[C@H]1[C@@H](NC(=O)c1ccco1)c1ccc(C(=O)OC)cc1 | -0.392
36 | O=C1O[C@H](c2ccccc2)[C@H](c2ccccc2)N2[C@H]1[C@@H](C(=O)Nc1nc3ccccc3s1)[C@]1(C(=O)Nc3ccc(C#CCCO)cc31)[C@H]2c1ccc(OCCO)cc1 | 1.07
